# Reference: ChEMBL document CHEMBL1201862, “PubChem BioAssay data set” (2004)
# The whole screen tested about 400,000 compounds, of which about 2,100 (0.53%) were called active. Inconclusive results (about 14%) are left out. No rule for the calls is given here. For the sample, actives were picked, then their nearest neighbours and some compounds at random.
# Biological target: Ataxin-2 (Homo sapiens) (UniProt Q99700)
# Experiment: qHTS for Inhibitors of ATXN expression.
# Assay type: functional
# Sequence of Ataxin-2 (Homo sapiens) (Q99700 whole entry): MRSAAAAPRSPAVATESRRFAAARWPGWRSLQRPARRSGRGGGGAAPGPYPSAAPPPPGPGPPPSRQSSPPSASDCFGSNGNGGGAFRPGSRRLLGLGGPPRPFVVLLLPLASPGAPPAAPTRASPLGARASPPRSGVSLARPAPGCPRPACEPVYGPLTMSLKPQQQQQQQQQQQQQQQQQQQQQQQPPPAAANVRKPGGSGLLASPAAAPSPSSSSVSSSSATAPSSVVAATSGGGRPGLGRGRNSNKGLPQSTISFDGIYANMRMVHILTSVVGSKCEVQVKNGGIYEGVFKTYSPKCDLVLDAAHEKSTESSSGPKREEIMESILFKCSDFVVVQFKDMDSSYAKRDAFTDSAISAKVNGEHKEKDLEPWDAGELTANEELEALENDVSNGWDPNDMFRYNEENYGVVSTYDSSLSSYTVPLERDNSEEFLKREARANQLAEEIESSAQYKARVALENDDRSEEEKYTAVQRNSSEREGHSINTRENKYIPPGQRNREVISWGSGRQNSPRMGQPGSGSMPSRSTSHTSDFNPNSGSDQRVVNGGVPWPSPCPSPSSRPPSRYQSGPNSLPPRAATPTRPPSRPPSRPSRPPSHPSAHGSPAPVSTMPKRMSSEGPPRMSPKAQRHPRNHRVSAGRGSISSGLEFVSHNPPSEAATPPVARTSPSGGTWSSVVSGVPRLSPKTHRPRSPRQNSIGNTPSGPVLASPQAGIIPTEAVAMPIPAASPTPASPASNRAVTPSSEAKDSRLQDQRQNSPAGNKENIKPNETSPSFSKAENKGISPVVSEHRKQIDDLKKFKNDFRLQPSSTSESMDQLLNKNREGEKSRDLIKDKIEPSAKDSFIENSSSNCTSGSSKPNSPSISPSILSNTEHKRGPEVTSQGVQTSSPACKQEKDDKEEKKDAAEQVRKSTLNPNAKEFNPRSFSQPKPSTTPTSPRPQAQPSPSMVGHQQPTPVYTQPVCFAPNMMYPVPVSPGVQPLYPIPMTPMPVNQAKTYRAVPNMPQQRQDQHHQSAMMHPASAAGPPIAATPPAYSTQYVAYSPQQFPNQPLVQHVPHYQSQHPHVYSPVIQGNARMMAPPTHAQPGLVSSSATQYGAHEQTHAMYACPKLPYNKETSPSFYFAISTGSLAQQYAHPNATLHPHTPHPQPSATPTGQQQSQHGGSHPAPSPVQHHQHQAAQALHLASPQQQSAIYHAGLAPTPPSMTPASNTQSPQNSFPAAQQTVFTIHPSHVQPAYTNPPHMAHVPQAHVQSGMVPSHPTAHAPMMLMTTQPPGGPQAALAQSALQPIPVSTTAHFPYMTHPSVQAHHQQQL
row,SMILES,Potency
1,Cc1cc(NC(=O)CNCC(c2ccccc2)N(C)C)c([N+](=O)[O-])cc1C (configuration not stated),inactive
2,Cc1ccc(NN2C(=O)C=C(c3ccc(Cl)cc3)C2=O)cc1,28.2 µM (active)
3,O=C(COC(=O)COc1cccc2ccccc12)NCC(F)(F)F,inactive
4,N#Cc1nc(/C=C/c2ccccc2)oc1NCCCN1CCOCC1,inactive
5,CC1CCCc2sc3ncn(N)c(=N)c3c21 (configuration not stated),inactive
6,Cc1cc(F)ccc1NC(=O)c1sc2nc(-c3cccs3)ccc2c1N,inactive
7,CC1(C(=O)NNC(=O)c2ccc(=O)oc2)CC1Br (configuration not stated),inactive
8,Cc1csc(N2CCN(c3cc4c(cc3Cl)nc(-c3ccncc3)n4CCCN3CCCC3)CC2)n1,35.5 µM (active)
9,O=C(NCCCN1CCOCC1)/C(=C/c1cccnc1)NC(=O)c1ccccc1,inactive
10,Cc1ccc(S(=O)(=O)NCCCCCC(=O)NCCc2ccccc2)cc1,inactive
11,Cc1c(NS(=O)(=O)c2cc([N+](=O)[O-])ccc2Cl)c(=O)n(-c2ccccc2)n1C,inactive
12,Cc1ncc(CO)c(/C=N/NC(=O)c2ccccc2Br)c1O,inactive
13,COc1ccc(-c2cc3nc(C)c(CCC(=O)NCc4ccc(F)cc4)c(C)n3n2)c(OC)c1,inactive
14,CCOC(=O)N1CCN(S(=O)(=O)N2CCCC(C(=O)NCCc3ccc(Cl)cc3)C2)CC1 (configuration not stated),inactive
15,CC(C)=CCc1c(O)c(CC=C(C)C)c2occ(-c3ccc(O)cc3)c(=O)c2c1O,39.8 µM (active)
16,O=S(=O)(c1cc(Cl)ccc1Cl)N1CCN(c2ccccn2)CC1,inactive
17,Cc1ccc(-c2ocnc2C(=O)Nc2nc(C)cs2)cc1,inactive
18,Cc1ccc(-c2ccc(S(=O)(=O)N3CC(C)OC(C)C3)cc2)cc1 (configuration not stated),inactive
19,Cc1c(Br)c(C(F)(F)F)nn1CC(=O)NCc1ccco1,inactive
20,O=C(/C(=C\c1ccccc1)c1nc2ccccc2[nH]1)c1ccc(Cl)cc1,15.8 µM (active)
21,Cc1ccc(CC2(OCCN(C)C)CCC(C(C)(C)C)CC2)cc1 (configuration not stated),42.3 µM (active)
22,Cc1ccc2nc(-c3ccc(NS(=O)(=O)c4ccc(F)cc4)cc3)sc2c1,inactive
23,Cc1nc(N)c(Br)c(C)c1Br,inactive
24,CCCC(=O)NC(N=C(S)Nc1ccc(N=Nc2ccccc2)cc1)C(Cl)(Cl)Cl (configuration not stated),22.4 µM (active)
25,COC(=O)C1=CN(C)C=C(C(=O)OC)C1c1ccccc1Cl,inactive
26,COc1cccc(C(=O)Oc2c(Sc3ccc(C)cc3)c(C)nn2C(C)(C)C)c1OC,20 µM (active)

row,SMILES,Potency
1,CSc1nn(Cc2ccc(Br)cc2)c(N(C(C)=O)C(C)=O)c1S(=O)(=O)c1ccccc1,28.2 µM (active)
2,CC(C)(C)c1ccc(C(=O)NNc2ncccc2-n2cccc2)cc1,inactive
3,Cc1ccc(C(=O)N2N=C(c3ccc(Br)cc3)CC2c2ccccc2O)cc1 (configuration not stated),42.3 µM (active)
4,CCOc1ccc(Nc2nc3c(C)cccc3cc2C#N)cc1,inactive
5,Cc1nn(CCN)c(C)c1Cl,inactive
6,CN(C)/C=N/c1nc2nccc(-c3ccccn3)n2n1,inactive
7,Sc1nnc(-c2ccccc2)n1/N=C/c1cccc(Cl)c1,inactive
8,CC1(C)CC(=O)C2=C(C1)c1c(ccc3ccccc13)NC2c1ccc(C(=O)O)cc1 (configuration not stated),inactive
9,CC(=O)c1ccc2cccc3c2c1NC(C)=N3,inactive
10,Cn1c(/C=C(\C#N)C(N)=S)ccc1-c1ccc(Br)cc1,11.2 µM (active)
11,Cc1cc(C)cc(NC(=O)COC(=O)[C@@H](NC(=O)c2ccco2)C(C)C)c1,inactive
12,O=C(CCCCCn1c(=S)[nH]c2ccc(N3CCOCC3)cc2c1=O)NCc1ccccc1Cl,inactive
13,CC(C)(C)NC(=O)NCc1cccnc1,inactive
14,COc1ccc(OC(F)(F)F)cc1CC1(C)C(=O)Nc2ccc(-c3ccsc3)cc21 (configuration not stated),39.8 µM (active)
15,CCC(C(=O)NCc1cccc(C)c1)n1nc(C)c2c(C)n(-c3ccccc3)nc2c1=O (configuration not stated),inactive
16,CCCC1=Nc2ncnn2C(c2cccs2)/C1=C(\O)OCC (configuration not stated),inactive
17,CCCCC(=O)N/N=C/c1ccc(-c2ccc([N+](=O)[O-])cc2)o1,inactive
18,Cc1ccc2cc(C#N)c(NCCN=C(S)NCCCN3CCOCC3)nc2c1,inactive
19,Cc1ccc(S(=O)(=O)N2CCCC(CCC(=O)NCc3ccccc3F)C2)s1 (configuration not stated),inactive
20,CCN(CC)CCN(C(=O)CCS(=O)(=O)c1ccccc1)c1nc2c(C)cc(C)cc2s1,44.7 µM (active)
21,CC(=NNc1nc2ccccc2s1)c1ccncn1,10 µM (active)
22,COCCNC(=O)c1cnn2c(C(F)(F)F)cc(-c3ccc(C)cc3)nc12,inactive
23,CC1=NOC(=O)/C1=C\c1ccc(-c2ccc(Cl)cc2Cl)o1,35.5 µM (active)
24,CN(C)c1ccc(/C=N/N=C2/SC(CC(=O)O)C(=O)N2c2ccc(O)cc2)cc1 (configuration not stated),inactive
25,COCCn1c(-c2ccc(-c3ccc([N+](=O)[O-])cc3Br)o2)nc2c1c(=O)[nH]c(=O)n2CC(C)C,inactive
26,COC(=O)c1ccc(NS(=O)(=O)c2ccc3c(c2)n(C)c(=O)n3C)cc1,inactive

row,SMILES,Potency
1,C=CCOc1c(Br)cc(C2C3=C(CCCC3=O)N(C)C3=C2C(=O)CCC3)cc1OCC,inactive
2,Cc1cc(Nc2ccc(F)cc2)n2c(nc3ccccc32)c1C#N,inactive
3,CCCCCOc1ccc(CSC2=NCCN2)cc1[N+](=O)[O-],35.5 µM (active)
4,O=C(CN1CCCc2ccccc21)Nc1ccccc1[N+](=O)[O-],inactive
5,CC(=O)N1CCc2ccc(S(=O)(=O)N3CCc4ccccc43)cc21,inactive
6,CCOC(=O)Cc1csc(NC(=O)COc2ccc3c(C)cc(=O)oc3c2)n1,inactive
7,C=C1[C@@H](O)[C@H](CC(C)C)N(Cc2ccccc2Br)S1(=O)=O,28.2 µM (active)
8,N#Cc1nc(-c2cccc3ccccc23)oc1NCC1CCCO1 (configuration not stated),inactive
9,Cn1c(CNc2ccccc2O)nc2ccccc21,inactive
10,O=C(Nc1ccccc1)c1ncoc1-c1ccc(Cl)cc1,inactive
11,COc1ccc(OC)c(NC(=O)c2ccc(OC3CSC3)cc2)c1,inactive
12,COc1ccc(C(=O)/C(=C\c2ccco2)N2C=CC=CC2=C(C#N)C#N)cc1,1.78 µM (active)
13,CCOC(=O)N1CCc2[nH]c3ccc(C)cc3c2C1,inactive
14,CCCNC1=C(N(C(C)=O)c2cccc(F)c2)C(=O)c2ccccc2C1=O,31.6 µM (active)
15,Cc1ccc(S(=O)(=O)N[C@H](C(=O)Oc2ccc3c(C(F)(F)F)cc(=O)oc3c2)c2ccccc2)cc1,inactive
16,O=C(CSc1cn(CCNC(=O)c2cccc(C(F)(F)F)c2)c2ccccc12)Nc1ccc2c(c1)OCCO2,35.5 µM (active)
17,Cc1sc2nc(C(C)C)nc(SCC(=O)N3CCN(C(=O)c4ccco4)CC3)c2c1C,39.8 µM (active)
18,O=c1c2ccccc2[nH]c2ccccc12,inactive
19,Cc1ccc(NC(=O)C2CCCN2c2nn3c(=O)cc(C)nc3s2)cc1 (configuration not stated),inactive
20,Cc1cccc(OCc2nnc(SCC(=O)O)n2-c2ccccc2)c1,39.8 µM (active)
21,COc1ccc(-c2cc(=O)oc3cc(O)ccc23)cc1,inactive
22,CCCN(CCC)S(=O)(=O)c1ccc(C(=O)OCCN2C(=O)c3cccc4c(N5CCOCC5)ccc(c34)C2=O)cc1,inactive
23,CC1(Cc2ccccc2Cl)C(=O)Nc2cc(-c3ccccc3Cl)ccc21 (configuration not stated),39.8 µM (active)
24,CCOC(=O)c1cc2c(=O)n3ccccc3nc2n(Cc2ccco2)/c1=N/C(=O)c1ccccc1OC,inactive
25,C=CCC[C@H](Cc1ccc(F)cc1)C(=O)OC[C@@H](NC(=O)[C@@H](CC=C)CC(=O)N[C@@H](CO)Cc1ccccc1)C(C)(C)C,39.8 µM (active)
26,O=S(=O)(c1ccc(S)nc1)N1CCCCC1,inactive

row,SMILES,Potency
1,O=C(COc1coc(CN2CCc3ccccc32)cc1=O)N1CCCCC1,inactive
2,COc1ccc(C2CC(c3ccncc3)=NN2c2ccc(S(N)(=O)=O)cc2)cc1 (configuration not stated),inactive
3,COC(=O)c1c(C)nc(C)c(C(=O)OC)c1-c1ccc(OC)cc1,inactive
4,O=C(Nc1cccc(S(=O)(=O)N2CCCCC2)c1)c1ccc(OCC2CCCO2)cc1 (configuration not stated),inactive
5,COc1ccc(-c2[nH]c(-c3ccc4c(c3)OCO4)nc2-c2ccccc2)cc1,44.7 µM (active)
6,FC(F)(F)c1cc(-c2cccs2)nc2ncnn12,inactive
7,O=S(=O)(Nc1nc2n(n1)C(c1ccc(F)cc1)C=C(c1ccccc1)N2)c1ccccc1 (configuration not stated),inactive
8,CC[C@]12c3[nH]c4ccc(Cl)cc4c3CCN1C(=O)[C@@H](CC(=O)NC/C=C(\C)CCC=C(C)C)C[C@@H]2C(=O)N1CCN(C(=O)C2CC2)CC1,25.1 µM (active)
9,Cc1c(O)ccc2c(CC(=O)N[C@@H](Cc3ccccc3)C(=O)O)cc(=O)oc12,inactive
10,CC(C)OC(=O)c1sc2nc(-c3ccccc3)ccc2c1N,inactive
11,COc1cc(-c2nc3ccccn3c2/N=C/c2cccc(OC)c2O)ccc1O,inactive
12,CCN1C(=O)c2cccc3c(S(=O)(=O)NC(Cc4ccccc4)C(=O)O)ccc1c23 (configuration not stated),inactive
13,CCN(C(=O)COC(=O)C1CCC(C(C)(C)C)CC1)c1c(N)n(Cc2ccccc2)c(=O)[nH]c1=O (configuration not stated),22.4 µM (active)
14,N#C/C(=C\c1ccc(N2CCCCC2)o1)C(=O)Nc1cccc(Br)c1,inactive
15,COc1cc(/C=C(\C#N)c2nc3ccccc3[nH]2)ccc1OCc1ccc(F)cc1,inactive
16,CC[C@H](CO)Oc1cc(NCc2cccc(N)c2)c2ncn(C(C)C)c2c1,31.6 µM (active)
17,CCCCCCCCNCCS(=O)(=O)NCc1ccccc1,31.6 µM (active)
18,CC(C)(C)C(=O)Oc1ccc2cc(-c3ccc4ccccc4n3)c(=O)oc2c1,inactive
19,COc1ccccc1C(=O)OCC(=O)NC(=O)NC1CCCC1,inactive
20,CCN(CCNC(=O)C1CCC(=O)N1Cc1ccc(C)cc1)c1ccccc1 (configuration not stated),inactive
21,Nc1c(C(=O)Nc2cccc(Cl)c2Cl)sc2nc(-c3cccnc3)ccc12,inactive
22,c1ccc(COc2ncnc3c2ncn3CCCNCC(c2ccccc2)c2ccccc2)cc1,25.1 µM (active)
23,COc1ccc(C=CC(=O)c2ccc3cc(OC)c(OC)cc3c2)cc1OC,inactive
24,COc1ccc(NC(=O)COC(=O)c2[nH]nc3ccccc23)c(OC)c1,inactive
